Measurements: the supplement of paper PMC8047044

What follows are compounds tested on Neuro-2a (assay: neurite formation score, plate-normalized to DMSO control mean 5.04 (score (0-8 scale)); higher = more or longer neurites). Conditions: 1 µM.
Procedure: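 Neuro-2a mouse neuroblastoma cells in PLL-coated 96-well plates were pre-treated for 1 h in DMEM(+) with each kinase inhibitor at 1 µM, then switched to serum-free DMEM(-) with inhibitor to induce neurite outgrowth and fixed about 2-3 h later. Three blinded observers scored neurite formation from 0 (no neurites) to 8 (long neurites on almost all cells).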
`C=CC(=O)Nc1cccc(Nc2nc(Nc3ccc(N4CCN(C(C)=O)CC4)cc3OC)ncc2C(F)(F)F)c1` was tested, and the neurite formation score was 4.24. Compound `Cc1cc(C)nc(NS(=O)(=O)c2ccc(NC(=S)NC(=O)COc3ccc(Br)cc3Cl)cc2)n1` has a neurite formation score of 3.9. `CC(C)CC(=O)Nc1n[nH]c2c1CN(C(=O)C1CCN(C)CC1)C2(C)C` gave a neurite formation score of 4.57. For `CNC(=O)c1cc(Oc2ccc(NC(=O)c3cccc(C(F)(F)F)c3)cc2)ccn1`, the neurite formation score was 3.57. `Nc1nc(Nc2ccc3c(c2)CCC(N2CCCC2)CC3)nn1-c1cc2c(nn1)-c1ccccc1CCC2` (stereo not given) gave a neurite formation score of 4.24. Work on `CCCCCCCCCCCC(=O)OCC(CO)OC(=O)CCCCCCCCCCC` (stereo not given) [1,2-Dilauroyl-sn-glycerol] yielded a neurite formation score of 4.54. With `CCS(=O)(=O)N1CC(CC#N)(n2cc(-c3ncnc4[nH]ccc34)cn2)C1` the neurite formation score was 4.02. `COc1cc2nccc(Oc3ccc(NC(=O)Nc4ccc(F)cc4F)c(F)c3)c2cc1OC` was tested, and the neurite formation score was 5.24. With `Nc1nccc(-c2c(-c3ccc(F)cc3)ncn2C2CCCCC2)n1` the neurite formation score was 5.02. In the case of `COc1cc(N2CCOCC2)ccc1Nc1ncc(F)c(Nc2ccccc2NS(C)(=O)=O)n1`, the neurite formation score is reported as 4.54. `COc1cc(Nc2ncc(F)c(Nc3ccc4c(n3)N(COP(=O)(O)O)C(=O)C(C)(C)O4)n2)cc(OC)c1OC` [Fostamatinib (R788)] showed a neurite formation score of 4.8. `CNC(=O)c1cc(Oc2ccc3nc(N[C@@H]4CCCC[C@H]4O)sc3c2)ccn1` gave a neurite formation score of 3.21. With `CCCCCCCCCCCCCCCCCCOP(=O)([O-])OC1CC[N+](C)(C)CC1` [Perifosine] the neurite formation score was 4.57. For `CCCCCCCCCCCCCCCc1cccc(O)c1C(=O)O` [Anacardic acid], the neurite formation score was 4.02. With `O=c1sn(-c2cccc3ccccc23)c(=O)n1Cc1ccccc1` [Tideglusib] the neurite formation score was 4.21. Compound `Clc1ccc(Nc2nnc(Cc3ccncc3)c3ccccc23)cc1` [Vatalanib (PTK787) 2HCl] has a neurite formation score of 3.91. Compound `O=c1cc(-c2cccc3c2Sc2ccccc2S3)oc(N2CCOCC2)c1` has a neurite formation score of 3.69. `CS(=O)(=O)CCNCc1ccc(-c2ccc3ncnc(Nc4ccc(OCc5cccc(F)c5)c(Cl)c4)c3c2)o1` [Lapatinib] gave a neurite formation score of 4.24. In the case of `C[S+]([O-])c1ccc(-c2nc(-c3ccc(F)cc3)c(-c3ccncc3)[nH]2)cc1` (stereo not given), the neurite formation score is reported as 4.57. With `O=C1NC(=O)C(c2cnc3ccccn23)=C1c1cn2c3c(cc(F)cc13)CN(C(=O)N1CCCCC1)CC2` the neurite formation score was 3.47. `CC(C)[C@H](CO)Nc1nc(Nc2cccc(Cl)c2)c2ncn(C(C)C)c2n1` [Purvalanol A] gave a neurite formation score of 3.54. `FC(F)c1nc2ccccc2n1-c1nc(N2CCOCC2)nc(N2CCOCC2)n1` gave a neurite formation score of 4.24. `Cc1csc(-c2nnc(Nc3ccc(Oc4ncccc4-c4ccnc(N)n4)cc3)c3ccccc23)c1` gave a neurite formation score of 3.36. In the case of `CSc1cccc(Nc2ncc3cc(-c4c(Cl)cccc4Cl)c(=O)n(C)c3n2)c1`, the neurite formation score is reported as 0.626. With `C[C@]1(O)C[C@@H](c2nc(-c3ccc4ccc(-c5ccccc5)nc4c3)c3c(N)nccn32)C1` [Linsitinib] the neurite formation score was 4.9. `CCCCOc1c(C(=O)c2c(F)cc(C)cc2F)c[nH]c2nncc1-2` showed a neurite formation score of 5.29. `CCn1c(-c2nonc2N)nc2c(C#CC(C)(C)O)ncc(OC[C@H]3CCCNC3)c21` gave a neurite formation score of 4.02. In the case of `Cc1nc(N)sc1-c1ccnc(Nc2ccc(N3CCOCC3)cc2)n1`, the neurite formation score is reported as 4.69. For `CCc1cccc(CC)c1NC(=O)N1Cc2[nH]nc(NC(=O)c3ccc(N4CCN(C)CC4)cc3)c2C1`, the neurite formation score was 4.8. Compound `C=CC(=O)Nc1ccc2ncnc(Nc3ccc(OCc4cccc(F)c4)c(Cl)c3)c2c1` has a neurite formation score of 4.24. Compound `COc1cc2c(c(OC)c1OC)-c1c(cc3c(c1OC)OCO3)CC(C)C(C)C2` (stereo not given) [Schizandrin B] has a neurite formation score of 4.88. For `CC(C)NC[C@@H](C(=O)N1CCN(c2ncnc3c2[C@H](C)C[C@H]3O)CC1)c1ccc(Cl)cc1`, the neurite formation score was 4.24. In the case of `N#C/C(=C(/N)Sc1ccc(N)cc1)c1ccccc1C(F)(F)F`, the neurite formation score is reported as 3.91. `Cc1cccc(CC(=O)N2CCc3c2ccc(-c2cn(C)c4ncnc(N)c24)c3F)n1` gave a neurite formation score of 4.21. `O=C(CCCCCCC(=O)Nc1ccc(I)cc1)NO` [4-iodo-SAHA] was tested, and the neurite formation score was 5.21. For `CO[C@H]1C[C@@H]2CC[C@@H](C)[C@@](O)(O2)C(=O)C(=O)N2CCCC[C@H]2C(=O)O[C@H]([C@H](C)C[C@@H]2CC[C@@H](OC(=O)C(C)(CO)CO)[C@H](OC)C2)CC(=O)[C@H](C)/C=C(\C)[C@@H](O)[C@@H](OC)C(=O)[C@H](C)C[C@H](C)/C=C/C=C/C=C/1C` [Temsirolimus], the neurite formation score was 4.24. In the case of `CNCc1ccc(-c2cc(-c3nc(-c4ccc(S(=O)(=O)C(C)C)cc4)cnc3N)on2)cc1`, the neurite formation score is reported as 1.29. For `Cc1ncc(CCCN(C)C)cc1Nc1ncc2c(n1)-c1ccc(C(F)(F)F)cc1NC(=S)C2`, the neurite formation score was 5.29. For `Cc1cc(CS(=O)(=O)c2ccccc2)cc(OCc2ccc(CN3CCC[C@@H]3CO)cc2)c1`, the neurite formation score was 4.69. `Cc1[nH]nc2ccc(-c3cncc(OC[C@@H](N)Cc4ccccc4)c3)cc12` gave a neurite formation score of 4.63.
